# Assay results published in PubChem BioAssay (NCATS).
# Inconclusive results are not listed. A call without a number means that no potency is given here. Values without a mark were called inactive. Active and inactive are the calls of the source. Calls come from the whole dose curve; as a rule, active = well fitted curve in the direction sought with a large enough effect; inconclusive = small, poorly fitted or top-dose-only effect, or another doubt; inactive = no such curve, though single readings can be large; an effect the other way counts as inactive or inconclusive.
# How the values were obtained:
# [1] = biological target: Cellular tumor antigen p53 (Homo sapiens) (UniProt P04637); assay: Primary qHTS for small molecule compounds that upregulate eGFP-tagged delta133p53alpha (in N-terminal) cells. (AID 2060322); conditions: NCI-H358 eGFP-delta133p53alpha fluorescence, 24 h; activation: active compounds read high; note: nearly all actives have a fitted effect of over 75% in size; note: potency is the fitted concentration of half-maximal effect; for activation: series mostly up to about 56 µM
# Chain of Cellular tumor antigen p53 (Homo sapiens) (P04637 whole entry, looked up): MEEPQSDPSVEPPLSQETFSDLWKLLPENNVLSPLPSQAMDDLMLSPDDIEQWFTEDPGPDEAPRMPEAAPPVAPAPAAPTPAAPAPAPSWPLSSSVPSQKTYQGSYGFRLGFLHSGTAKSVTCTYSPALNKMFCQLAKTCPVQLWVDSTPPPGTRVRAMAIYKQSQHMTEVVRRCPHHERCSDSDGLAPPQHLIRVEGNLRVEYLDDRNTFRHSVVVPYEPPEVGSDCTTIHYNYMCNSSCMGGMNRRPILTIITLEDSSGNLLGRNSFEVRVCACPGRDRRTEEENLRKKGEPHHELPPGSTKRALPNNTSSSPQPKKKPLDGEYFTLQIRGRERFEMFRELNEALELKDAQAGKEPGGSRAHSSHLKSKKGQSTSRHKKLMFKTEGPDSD
# Method in brief: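 NCI-H358 cells pre-induced 24 h with 10 ng/ml doxycycline to express N-terminal eGFP-delta133p53alpha, then dosed 24 h at 37C without doxycycline; fixed, Hoechst-stained, GFP intensity by laser scanning cytometry, normalized to DMSO (0%) and 57.5 uM 5-azacytidine (100%).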
# [2] = biological target: Aldehyde dehydrogenase, mitochondrial (Homo sapiens) (UniProt P05091); assay: qHTS for Inhibitors of the Aldehyde Dehydrogenase Family (ALDH2) Primary screen (AID 2061308); note: nearly all actives have a fitted effect of over 55% in size
# [3] = biological target: Retinaldehyde dehydrogenase 3 (Homo sapiens) (UniProt P47895); assay: qHTS for Inhibitors of the Aldehyde Dehydrogenase Family (ALDH1A3) Validation screen (AID 2061312); note: nearly all actives have a fitted effect of over 45% in size
# [4] = biological target: Retinaldehyde dehydrogenase 3 (Homo sapiens) (UniProt P47895); assay: qHTS for Inhibitors of the Aldehyde Dehydrogenase Family (ALDH1A3) Primary screen (AID 2061315)
# [5] = BET inhibitor-based combinations targeting novel dependencies in MECOM-rearranged (r) AML: SET-2 cell line (AID 2202231); conditions: SET-2 AML cells viability, CellTiter-Glo luminescence, 48 h; viability: active compounds read low, concentration not given here; note: nearly all actives have a fitted effect of over 35% in size; note: potency is the fitted concentration of half-maximal effect
# Method in brief: (§1)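 Cells were plated at 500 per well and exposed to an 11-point dose series of each drug for 48 hr. Viability was measured by CellTiter-Glo luminescence, normalized to DMSO and empty-well controls, and summarized as AUC and per-cell-line Z-AUC.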
# [6] = BET inhibitor-based combinations targeting novel dependencies in MECOM-rearranged (r) AML: OCI-AML3 cell line (AID 2202232); conditions: Potency: OCI-AML3 viability; note: nearly all actives have a fitted effect of over 35% in size; note: potency is the fitted concentration of half-maximal effect
# Method in brief: as §1
# [7] = BET inhibitor-based combinations targeting novel dependencies in MECOM-rearranged (r) AML: MV-4-11 cell line (AID 2202233); note: nearly all actives have a fitted effect of over 45% in size; note: potency is the fitted concentration of half-maximal effect
# Method in brief: (§2)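 Activity is given as area under the curve and as Z-AUC, mean-centred within each cell line. It comes from 11-point dose curves normalized to DMSO and empty wells. CellTiter-Glo luminescence was read after 48 hr drug exposure of 500 cells/well.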
# [8] = BET inhibitor-based combinations targeting novel dependencies in MECOM-rearranged (r) AML: HNT-34 cell line (AID 2202234); note: nearly all actives have a fitted effect of over 35% in size; note: potency is the fitted concentration of half-maximal effect
# Method in brief: as §2
# [9] = BET inhibitor-based combinations targeting novel dependencies in MECOM-rearranged (r) AML: UCSD-AML1 cell line (AID 2202235); note: nearly all actives have a fitted effect of over 40% in size; note: potency is the fitted concentration of half-maximal effect
# Method in brief: as §2
# [10] = BET inhibitor-based combinations targeting novel dependencies in MECOM-rearranged (r) AML: AML-191 cell line (AID 2202236; note: nearly all actives have a fitted effect of over 35% in size)
# Method in brief: as §1
# [11] = BET inhibitor-based combinations targeting novel dependencies in MECOM-rearranged (r) AML: AML-194 cell line (AID 2202237; note: nearly all actives have a fitted effect of over 40% in size)
# Method in brief: as §1
structure (smiles),measurement,setting,value
O=C(Nc1ccccc1Br)NC1CCN(c2ccc(C(F)(F)F)cn2)C1 (stereo not drawn),activation,[1],0.477%
same,Potency,[2],inactive
same,Potency,[3],inactive
same,Potency,[4],inactive
Cn1c(=O)c2c(ncn2Cc2ccc(C(C)(C)C)cc2)n(C)c1=O,activation,[1],-5.25%
same,Potency,[2],inactive
same,Potency,[3],inactive
same,Potency,[4],inactive
CCN(CC)CCCS(=O)(=O)N[C@H](CCc1ccccc1)c1nc(Cc2ccc(Br)cc2)no1,activation,[1],7.64%
same,Potency,[2],inactive
same,Potency,[3],inactive
same,Potency,[4],inactive
O=C(N[C@@H]1CC[C@@H](c2cccc(F)c2F)CN(CC(F)(F)F)C1=O)N1CCC(n2c(=O)[nH]c3ncccc32)CC1,activation,[1],-0.477%
same,Potency,[2],inactive
same,Potency,[3],inactive
same,Potency,[4],inactive
O=C(NCC1(c2nc(-c3ccccc3)cs2)CCOCC1)c1cccc(-c2noc(C(F)(F)F)n2)c1,activation,[1],1.43%
same,Potency,[2],inactive
same,Potency,[3],inactive
same,Potency,[4],inactive
COC(=O)C(Cc1ccc(OCCn2c(=O)sc3cc(C(=O)c4ccccc4)ccc32)cc1)C(=O)OC,activation,[1],-10.5%
same,Potency,[2],inactive
same,Potency,[3],inactive
same,Potency,[4],inactive
COc1c(C)cnc(Cn2cc(C#CCC(C)(C)O)c3c(Cl)nc(N)nc32)c1C,activation,[1],-10%
same,Potency,[2],inactive
same,Potency,[3],inactive
same,Potency,[4],inactive
O=C(Nc1ccc(N2CCC(C(=O)N3CCOCC3)CC2)cc1)c1cnc(Oc2ccccc2)nc1,activation,[1],-2.39%
same,Potency,[2],inactive
same,Potency,[3],inactive
same,Potency,[4],inactive
CCCC(=O)C1CCN(c2ncnc3c2CN(C(=O)c2ccc(-c4ccccc4)cc2)CC3)CC1,activation,[1],-12.4%
same,Potency,[2],inactive
same,Potency,[3],inactive
same,Potency,[4],inactive
CC(C)(O)c1ccc2c(c1)ncn2-c1cccc(-c2ccccc2C#N)c1,activation,[1],-12.4%
same,Potency,[2],inactive
same,Potency,[3],inactive
same,Potency,[4],inactive
Cc1c(C(=O)Nc2ccc(N3CCC(N4CCOCC4)CC3)c(C#N)c2)cnn1-c1ccc(Cl)cc1,activation,[1],15.8%
same,Potency,[2],inactive
same,Potency,[3],inactive
same,Potency,[4],inactive
C[C@]12CC[C@@H]3c4ccc(OC(=O)c5ccccc5)cc4CC[C@H]3[C@@H]1CC[C@@H]2O,activation,[1],14.3%
same,Potency,[2],inactive
same,Potency,[3],inactive
same,Potency,[4],inactive
Cc1ccc(NC(=O)C(=O)NC2CC(C)(C)NC(C)(C)C2)cc1,activation,[1],-13.4%
same,Potency,[2],inactive
same,Potency,[3],inactive
same,Potency,[4],inactive
Cc1oc2ccccc2c1CNC(=O)NCc1cccs1,activation,[1],-8.59%
same,Potency,[2],inactive
same,Potency,[3],inactive
same,Potency,[4],inactive
O=C(Nc1ccc2[nH]c(=O)oc2c1)C(=O)N1CCC(Cc2ccc(F)cc2)CC1,activation,[1],2.39%
same,Potency,[2],inactive
same,Potency,[3],inactive
same,Potency,[4],inactive
CCOc1ccc(CCNC(=O)c2cc3sc(Cl)cc3n2C)cc1OCC,activation,[1],-10.5%
same,Potency,[2],inactive
same,Potency,[3],inactive
same,Potency,[4],inactive
CCOC(=O)COc1ccc2c(c1)C[C@@H](NC[C@H](O)c1cccc(Cl)c1)CC2,activation,[1],11.9%
same,Potency,[2],inactive
same,Potency,[3],inactive
same,Potency,[4],inactive
CCOC(=O)Nc1cc(-c2ccc(C)c(NS(C)(=O)=O)c2)nn2c(C)nnc12,activation,[1],22.9%
same,Potency,[2],inactive
same,Potency,[3],inactive
same,Potency,[4],inactive
O=C(O)Cn1nnc(-c2ccc(CN(CCCCOc3ccc(CN4CCCC4)cc3)CCc3ccccc3)cc2)n1,activation,[1],7.16%
same,Potency,[2],inactive
same,Potency,[3],inactive
same,Potency,[4],inactive
CCOc1nc2cccc(C(=O)O)c2n1Cc1ccc(-c2ccccc2-c2noc(=O)[nH]2)cc1,activation,[1],0.955%
same,Potency,[2],inactive
same,Potency,[3],inactive
same,Potency,[4],inactive
CCC(C(C)O)n1ncn(-c2ccc(N3CCN(c4ccc(OCC5COC(Cn6cncn6)(c6ccc(F)cc6F)C5)cc4)CC3)cc2)c1=O (stereo not drawn),activation,[1],5.25%
same,Potency,[2],inactive
same,Potency,[3],inactive
same,Potency,[4],inactive
COc1ccc(Oc2cc(C)c(-c3csc(NC(=O)c4ccncc4)n3)c(C)c2)cc1,activation,[1],11%
same,Potency,[2],inactive
same,Potency,[3],inactive
same,Potency,[4],inactive
CC(C)(CO)c1cc2cc(NC(=O)C3(c4ccc5c(c4)OC(F)(F)O5)CC3)c(F)cc2n1CC(O)CO (stereo not drawn),activation,[1],17.7%
same,Potency,[2],inactive
same,Potency,[3],inactive
same,Potency,[4],inactive
CN[C@@H]1[C@@H](O)[C@@H](O[C@@H]2[C@@H](O)[C@H](O[C@H]3O[C@@H]([C@@H](C)NC)CC[C@H]3N)[C@@H](N)C[C@H]2N)OC[C@]1(C)O,activation,[1],-8.59%
same,Potency,[2],inactive
same,Potency,[3],inactive
same,Potency,[4],inactive
NC(=O)CCCSc1nc(N)nc(-c2c(Cl)cc3c4c(cccc24)COC3)n1,activation,[1],-8.59%
same,Potency,[2],inactive
same,Potency,[3],inactive
same,Potency,[4],inactive
CC(C)c1cc(C(=O)N2Cc3ccc(CN4CCN(C)CC4)cc3C2)c(O)cc1O,activation,[1],-13.4%
same,Potency,[2],inactive
same,Potency,[3],inactive
same,Potency,[4],inactive
same,Potency,[5],263 nM (active)
same,Potency,[6],296 nM (active)
same,Potency,[7],74.2 nM (active)
same,Potency,[8],209 nM (active)
same,Potency,[9],263 nM (active)
O=C(NCCN1CCN(c2cccc3c2OCCO3)CC1)c1ccc(F)cc1,activation,[1],-9.07%
same,Potency,[2],inactive
same,Potency,[3],inactive
same,Potency,[4],inactive
CC[C@@H](N)CNc1ccnc(-c2cc(-c3cnn(C)c3)ccc2O)n1,Potency,[1],6.75 µM (active)
same,Potency,[2],inactive
same,Potency,[3],inactive
same,Potency,[4],inactive
Cc1nnc(C(C)C)n1C1CC2CCC(C1)N2CCC(NC(=O)C1CCC(F)(F)CC1)c1ccccc1 (stereo not drawn),activation,[1],-3.82%
same,Potency,[2],inactive
same,Potency,[3],inactive
same,Potency,[4],inactive
same,viability,[5],109%
same,Potency,[6],inactive
same,Potency,[7],inactive
same,Potency,[8],inactive
same,Potency,[9],inactive
same,Potency,[10],inactive
same,Potency,[11],inactive
